Experimental data from the supplement of paper PMC6555819.

Assays:
Test in all cases: PBM binding z-score (relative to random genomic background probes); higher = stronger binding; sequences stand for … in GC…GCGATTGACAGCGTAGAATGAAGG
[1] = tested on: PPARg:RXRa DBDmut IVT, anti-RXR (DBD mutation: RXRa K156A/R161A, NR concentration 270 nM, RXRa partner concentration 90 nM)
Procedure, shortened: (§1)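 Random background probes are the reference for binding z-scores. These scores derive from regression-normalized fluorescence on custom Agilent 4×180K protein-binding microarrays incubated 1 h with ligand-free nuclear receptor dimers. Binding was detected with antibodies against each partner (one per run).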

[2] = tested on: PPARg:RXRa IVT, anti-PPARg (NR concentration 270 nM, RXRa partner concentration 90 nM)
Procedure, shortened: as §1

[3] = tested on: PPARg DBDmut:RXRa IVT, anti-PPARg (DBD mutation: PPARg1 K132A/R137A, NR concentration 270 nM, RXRa partner concentration 90 nM)
Procedure, shortened: as §1

[4] = tested on: PPARg DBDmut IVT, anti-PPARg (DBD mutation: PPARg1 K132A/R137A, NR concentration 270 nM)
Procedure, shortened: as §1

[5] = tested on: PPARg homodimer (NR concentration 180 nM)
Procedure, shortened: as §1

[6] = tested on: PXR:RXRa (NR concentration 270 nM, RXRa partner concentration 90 nM)
Procedure, shortened: as §1

[7] = tested on: PXR homodimer (NR concentration 270 nM)
Procedure, shortened: as §1

[8] = tested on: RARa:RXR (NR concentration 270 nM, RXRa partner concentration 90 nM)
Procedure, shortened: as §1

[9] = tested on: RARa homodimer (NR concentration 270 nM)
Procedure, shortened: as §1

[10] = tested on: RARb:RXRa (NR concentration 270 nM, RXRa partner concentration 90 nM)
Procedure, shortened: as §1

[11] = tested on: RARb homodimer (NR concentration 270 nM)
Procedure, shortened: as §1

[12] = tested on: RARg:RXRa (NR concentration 270 nM, RXRa partner concentration 90 nM)
Procedure, shortened: as §1

[13] = tested on: RARg homodimer (NR concentration 270 nM)
Procedure, shortened: as §1

[14] = tested on: RXRa DBDmut IVT, anti-RXR (DBD mutation: RXRa K156A/R161A, NR concentration 90 nM)
Procedure, shortened: as §1

[15] = tested on: RXRa homodimer (NR concentration 180 nM)
Procedure, shortened: as §1

[16] = tested on: THRa:RXRa (NR concentration 90 nM, RXRa partner concentration 90 nM)
Procedure, shortened: as §1

[17] = tested on: THRa homodimer (NR concentration 90 nM)
Procedure, shortened: as §1

[18] = tested on: VDR homodimer (NR concentration 270 nM)
Procedure, shortened: as §1

Row | Sequence | PBM binding z-score [1] | PBM binding z-score [2] | PBM binding z-score [3] | PBM binding z-score [4] | PBM binding z-score [5] | PBM binding z-score [6] | PBM binding z-score [7] | PBM binding z-score [8] | PBM binding z-score [9] | PBM binding z-score [10] | PBM binding z-score [11] | PBM binding z-score [12] | PBM binding z-score [13] | PBM binding z-score [14] | PBM binding z-score [15] | PBM binding z-score [16] | PBM binding z-score [17] | PBM binding z-score [18]
1 | CGTCCAAGGTCAGAGAGGTTAGTGAATGCCGAGT | 2.24 | 2.47 | -0.113 | -0.422 | 2.06 | 3.93 | 4.8 | 3.47 | 0.223 | 4.7 | 3.85 | 4.7 | 5.08 | 2.6 | 3.73 | 3.45 | 1.87 | 2.96
2 | CTACCAAAGTGAACAAGGTCGTTGATTACTATTC | 0.74 | 0.473 | 0.238 | 0.295 | 0.64 | 1.76 | 1.48 | 1.47 | 0.789 | 0.821 | 1.32 | 0.65 | 0.529 | 1.69 | 0.996 | 1.94 | 1.24 | 2.22
3 | TGAATGCGGTTATAAGATCAGGGAACGTTGCAAA | -1.13 | 0.042 | 0.512 | 0.235 | 0.329 | -0.103 | 0.0437 | -0.0387 | -0.0517 | 0.025 | -0.46 | 0.175 | 0.239 | -0.906 | -0.0523 | -0.183 | -0.559 | -0.171
4 | TCTTGAAGATCAAGCAGGTTAAGAAAGCCTGAGT | 1.28 | -0.366 | 0.0587 | -0.888 | -0.603 | 0.456 | -0.168 | 0.215 | -1.22 | 0.0323 | -0.113 | -0.172 | -0.516 | 0.456 | 0.318 | 0.216 | -0.679 | -0.115
5 | TCTATTAGTTGATTAGGTCAACCGAAACAGCGGA | 2.89 | 3.1 | 1.43 | 1.8 | 2.28 | 2.03 | 0.923 | 2.56 | 1.9 | 2.73 | 3.09 | 2.8 | 2.68 | 1.55 | 2.1 | 3.1 | 2.74 | 1.2
6 | CCTACTGGGCCAAGGTCATTCATCAGTCAAAGCA | 4 | 4.59 | -0.258 | -0.0447 | 2.02 | 3.93 | 1.66 | 3.84 | 0.345 | 3.34 | 3.52 | 3.84 | 3.48 | 1.7 | 3.42 | 3.44 | 2.53 | 3.56
7 | TTACGAAGGTGAAGGTCGTTGATCCCTCTGTAGA | 1.43 | 2.62 | 0.0113 | -0.332 | 0.462 | 1.58 | -0.113 | 1.68 | -0.46 | 2.23 | 1.84 | 1.38 | 1.26 | 0.133 | 1.93 | 1.52 | 0.135 | 0.942
8 | CGTCCAAGGTCAAGGTCGGTGAAAGAGACTCGAA | 3.16 | 4.02 | -0.058 | -0.563 | 2.86 | 4.31 | 0.887 | 5.05 | 0.962 | 5.34 | 4.27 | 6.3 | 6.78 | 3.67 | 5.99 | 4.11 | 2.88 | 2.44
9 | TCTATTAGTTGAAGGGCAACCGTCGAGTCCGTTT | 2.35 | 0.992 | 0.699 | 1.21 | 0.883 | 0.735 | 0.911 | 0.24 | 1.09 | 1.63 | 1.41 | 0.513 | 0.573 | 1.63 | 0.558 | 0.234 | 0.122 | 1.61
10 | CCTCGGAGGACAACAGGAGGTCACAGCTGCCAGA | 0.582 | 1.67 | -1.61 | -1.12 | 2.8 | 4.2 | 0.604 | 4.69 | 0.924 | 3.35 | 4.25 | 4.52 | 3.89 | 0.736 | 3.9 | 3.81 | 2.24 | 2.42
11 | TAGCCTAGGTCAGATCAGGCCAGTATACGCTATA | 0.459 | 1.56 | 0.119 | -0.493 | 0.306 | 2.07 | -0.691 | 1.21 | -0.581 | 2.93 | 2.07 | 2.81 | 3.44 | -0.202 | 1.41 | 4.36 | 0.219 | -0.305
12 | TCTTGTAGTTCAAAGGTTAAGAAAGCCGAAGCCT | 1.69 | 2.84 | 0.125 | 1.99 | 1.87 | 4.59 | 0.443 | 6.25 | 0.439 | 3.36 | 2.54 | 4.81 | 2.39 | 2.69 | 6.78 | 2.53 | -0.0884 | 1.9
